Out of some 48,000 compounds screened, about 13,000 (27%) showed an effect of 50% or more. The list shows a part of the results.
tested on: Wolbachia pipientis; test: Anti-Wolbachia Cell-Based Screen; type: functional; set-up: scale not given: in the data most compounds retested in dose-response had high values; conditions: 5 µM

In order of rising “Percent Effect” value:
1. O=C(CCn1cccn1)NCC(c1cccs1)N1CCCC1 (stereo unspecified)  -57.56%
2. O=C(O)C(c1ccc2c(c1)OCO2)N1CCCC1 (stereo unspecified)  -31.26%
3. COc1ccccc1C(C(=O)O)N1CCCN(C2CCCC2)CC1 (stereo unspecified)  -24.96%
4. Cc1nnc2sc(-c3cc(C(C)C)n[nH]3)nn12  -19.82%
5. N#Cc1c(F)cccc1N1CCC(NS(=O)(=O)c2cccs2)CC1  -19.03%
6. O=C(NC[C@H]1OC[C@@H](NC2COC2)[C@@H]1O)c1ccccc1  -18.77%
7. CCN(C)CCNC(=O)Cc1nc(-c2ccco2)oc1C  -18.21%
8. CC(C)c1cc(-c2nn3c(C(C)C)nnc3s2)[nH]n1  -17.87%
9. COc1ccc(C(C(=O)O)N2CCC(O)(c3cccnc3)CC2)cc1F (stereo unspecified)  -17.65%
10. COCc1nccc(C2CCCN(Cc3ccc(SC)cc3)C2)n1 (stereo unspecified)  -16.87%
11. CCOc1ccc(Cl)cc1C(C(=O)O)N1CCC(CO)CC1 (stereo unspecified)  -16.74%
12. COCc1nccc(C2CCCN(Cc3ccc(C#N)cc3)C2)n1 (stereo unspecified)  -15.32%
13. CCC(Nc1nc(C(C)C)nc2c1cnn2C)c1ccc(O)cc1 (stereo unspecified)  -13.26%
14. O=c1[nH]c(NC2CCCC2)nc2nccc(-c3ccsc3)c12  -12.83%
15. CC(C)(C)C(=O)NCCC(=O)Nc1cc(C#N)cn1C(C)(C)C  -12.46%
16. Cc1ccc(NC(C)C(=O)N(C)Cc2cccc(F)c2)cc1C(N)=O (stereo unspecified)  -12.41%
17. CCn1c(CN(C)C(=O)c2ccc(N(C)C)nc2)nc2ccccc21  -11.95%
18. N#Cc1ccc(SCCOCCO)c(F)c1  -11.88%
19. Cc1nc(N2CCCCC2)ncc1-c1cc(=O)[nH]c(N2CCCC2)n1  -11.82%
20. Cn1cc(C2CC(=O)NC23CCN(CC2CC2)CC3)cn1.O=C(O)C(F)(F)F (stereo unspecified)  -10.6%
21. COCC1c2nnn(CC3CC3)c2CCN1C(=O)C1CCOCC1 (stereo unspecified)  -9.696%
22. CNC(=O)c1nc2c(s1)CCN(C(=O)c1cccc(OC)c1)CC2  -8.352%
23. Cc1ccc(O)c(C(=O)N2CCCC2c2nncn2CC(C)C)c1 (stereo unspecified)  -6.935%
24. Cc1nc(CNC(C)c2cccc(N3CCCC3=O)c2)cs1.Cl (stereo unspecified)  -6.766%
25. Cn1cnc(S(=O)(=O)N2CCCC2)c1Cl  -6.345%
26. N#Cc1ccc(CN2CCC(c3ccnn3CCO)CC2)cc1  -5.885%
27. Cc1noc(CN2CCC(c3ccnn3CCO)CC2)n1  -5.622%
28. COc1cc(C(C)NCc2c[nH]nc2C)ccc1OCCO (stereo unspecified)  -5.579%
29. OCc1ccc(CNc2ccccc2CN2CCC(O)CC2)o1  -5.459%
30. CN(Cc1ccc(Cl)s1)C(=O)c1cccc(OCC(N)=O)c1  -4.963%
31. O=C(Nc1ccccc1)C1CN(Cc2ccco2)CC12CCOCC2.O=C(O)C(F)(F)F (stereo unspecified)  -4.746%
32. COc1cccc2c1OCCCN(c1nc3c(c(=O)[nH]1)CCNCC3)C2  -4.298%
33. O=C(NCc1cc[nH]n1)NCC(c1ccco1)N1CCCC1 (stereo unspecified)  -4.044%
34. OCC1CCCCN1Cc1nc(Cc2cccc(F)c2)no1 (stereo unspecified)  -3.414%
35. COc1ccc(-c2ccnc3c2C(=O)CCC3)cc1  -3.402%
36. CCN(Cc1ccoc1)C(=O)Nc1ccccc1CN(C)C(C)=O  -2.695%
37. CCc1nc(C2CCCN2Cc2nc(Cc3ccccc3)no2)no1 (stereo unspecified)  -2.634%
38. COc1ccc(C(=O)Nc2cnn(CC(=O)NC3CCCC3)c2)c(O)c1  -2.411%
39. O=C(NCCn1ccnc1)NCC(c1ccco1)N1CCCCC1 (stereo unspecified)  -2.241%
40. O=S(=O)(Cc1nc(C2CC2)no1)c1ccccc1F  -2.004%
41. NC(=O)C1CCN(c2nc3nccc(-c4ccccc4)c3c(=O)[nH]2)CC1  -1.836%
42. COCCNc1ccc(CNC(=O)C2COc3ccccc32)cc1 (stereo unspecified)  -1.749%
43. NC(=O)C1CCN(C(C(=O)O)c2ccc(Cl)c(C(F)(F)F)c2)CC1 (stereo unspecified)  -1.554%
44. O=C(Cn1cccn1)NCC(c1cccs1)N1CCCC1 (stereo unspecified)  -1.128%
45. COc1cccc(-c2n[nH]cc2-c2nc(CN3CCCC3)no2)c1  -0.8918%
46. Cn1cnc(S(=O)(=O)NCCCN2CCOCC2)c1Cl  -0.729%
47. Cc1ccncc1C(=O)N1CC[C@@]2(O)CCN(C3CCCCC3)C[C@H]2C1  -0.1912%
48. Cc1cc(-c2nn3c(C)nnc3s2)n[nH]1  0.3213%
49. COc1cccc(Cl)c1C(C(=O)O)N1CCC(O)(c2cccnc2)CC1 (stereo unspecified)  0.4267%
50. O=C(O)C(c1ccc(Cl)c(F)c1)N1CCN(Cc2ccccn2)CC1 (stereo unspecified)  0.4357%
51. Cn1cnc(S(=O)(=O)NCCCN2CCCCCC2)c1Cl  0.4653%
52. Cn1cnc2c1C(COCc1cccnc1)N(Cc1nccs1)CC2.O=C(O)C(F)(F)F.O=C(O)C(F)(F)F.O=C(O)C(F)(F)F (stereo unspecified)  0.7375%
53. COc1ccc(-c2nnc([C@H]3CCN(CC4CC4)C3)o2)cc1  1.558%
54. CCCN1CCN(S(=O)(=O)c2ncn(C)c2Cl)CC1  1.683%
55. CCC(C(=O)NCc1ccccn1)N(c1cccc(C)c1)S(C)(=O)=O (stereo unspecified)  1.713%
56. Cc1ccc2[nH]c([C@H]3CCN(CC4CCCCC4)C3)nc2c1  2.151%
57. CC(OCC1CC1)C(=O)N1CCCN(c2nc3ccccc3[nH]2)CC1 (stereo unspecified)  2.156%
58. COc1ccc(CNC[C@H]2COCc3nc4cccnc4n32)cn1  2.273%
59. O=C(NC[C@H]1OC[C@@H](NC2CCCCC2)[C@@H]1O)Nc1ccccc1  2.791%
60. COc1ccc(CC2CCCN2CCCC#N)cc1 (stereo unspecified)  3.146%
61. COc1ccc(CCNC(=O)N2CCN(C)[C@@H]3CS(=O)(=O)C[C@@H]32)cc1  3.976%
62. O=C(NCC(O)c1ccc(F)cc1)C1CCN(C2CCCCC2)CC1 (stereo unspecified)  4.274%
63. CC(C)(C)n1ncc2c(=O)[nH]c(N3CCN(CC(F)F)CC3)nc21  4.311%
64. Cc1ccc(S(=O)(=O)Cc2noc([C@@H]3C[C@@H](O)CN3)n2)cc1  5.528%
65. CN(CC(=O)NCCc1cc2ccccc2o1)S(C)(=O)=O  6.714%
66. O=C(NCCCn1ccnc1)N1CCCC1c1cccs1 (stereo unspecified)  8.272%
67. Cc1cc(N2CCN(c3nc4ccccc4cc3CO)CC2)nc(C)n1  9.089%
68. Cn1[nH]c(C2CCC2)c(-c2ccc3c(c2)OCO3)c1=N  9.847%
69. Cc1ccc2c(c1)OCCN2C(=O)c1ccc(=O)n(C)c1  10.97%
70. O=C(NCc1ccccn1)NCC(c1ccco1)N1CCCC1 (stereo unspecified)  11.6%
71. Cc1ccccc1-c1csc2c(=O)[nH]c(N3CCCC(C(=O)O)C3)nc12 (stereo unspecified)  12.14%
72. O=C(NCc1ccccn1)NCC(c1ccco1)N1CCCCC1 (stereo unspecified)  12.69%
73. Cc1ccc(-c2csc3c(=O)[nH]c(N4CCCC(C(=O)O)C4)nc23)cc1 (stereo unspecified)  13.24%
74. OCC1CCCCN1Cc1nc(Cc2ccccc2)no1 (stereo unspecified)  15.34%
75. O=C(C1CCC1)N1CCC2(CCN(Cc3cccc(F)c3)CC2)CC1.O=C(O)C(F)(F)F  18.44%
76. COc1ccc(C(C(=O)O)N2CCN(C3CCCC3)CC2)cc1C (stereo unspecified)  19.06%
77. COc1ccc(C(C(=O)O)N2CCN(C3CCCC3)CC2)cc1OC (stereo unspecified)  20.13%
78. O=C(O)C(c1ccc2c(c1)OCO2)N1CCCCCC1 (stereo unspecified)  23.77%
79. c1ccc(Cc2noc(CN3CCCC3C3CCCCC3)n2)cc1 (stereo unspecified)  35.45%
80. O=c1[nH]c(N2CCCCC2)nc2nccc(-c3ccc4c(c3)OCO4)c12  81.44%
81. COCCOC1CCN(C(C(=O)O)c2c(Cl)cccc2OC)CC1 (stereo unspecified)  87.97%
82. CN(C)CCN(C)C1CCN(C(C(=O)O)c2ccc(F)c(Cl)c2)CC1 (stereo unspecified)  97.08%
83. O=C(NCCCn1ccnc1)NCC(c1ccco1)N1CCCC1 (stereo unspecified)  97.42%
84. Cn1cnc(S(=O)(=O)NCCCN2CCCC2)c1Cl  98.8%
85. Cn1cc(C2CC(=O)NC23CCN(Cc2ccncc2)CC3)cn1.O=C(O)C(F)(F)F.O=C(O)C(F)(F)F (stereo unspecified)  100.3%
86. Cn1cc(C2CC(=O)NC23CCN(Cc2cccc(F)c2)CC3)cn1.O=C(O)C(F)(F)F (stereo unspecified)  101.2%
87. c1ccc(Cc2noc(CN3CCCC3Cn3cccn3)n2)cc1 (stereo unspecified)  101.6%
88. Cn1cnc(S(=O)(=O)NCCN2CCCCCC2)c1Cl  104.3%
89. COc1ccc(-c2ccnc3nc(N4CCCCC4)[nH]c(=O)c23)cc1  107.2%
90. COCCOC1CCN(C(C(=O)O)c2ccc(OC)c(F)c2)CC1 (stereo unspecified)  107.6%
91. O=C(NCCn1ccnc1)NCC(c1ccco1)N1CCCC1 (stereo unspecified)  107.9%
92. COCCOC1CCN(C(C(=O)O)c2ccc(F)c(Cl)c2)CC1 (stereo unspecified)  111%
93. COCCOC1CCN(C(C(=O)O)c2ccc3c(c2)OCO3)CC1 (stereo unspecified)  111.3%
94. COc1ccccc1-c1ccnc2nc(N3CCCCC3)[nH]c(=O)c12  113.6%
95. Nc1nccc(C2CCN(CCO)C2)n1 (stereo unspecified)  113.7%
96. O=C(NCCCn1cccn1)NCC(c1ccco1)N1CCCC1 (stereo unspecified)  116.5%
97. CCN(CC)Cc1nnc2sc(-c3cc(C(C)C)[nH]n3)nn12  118.1%
98. COc1cccc(-c2ccnc3nc(N4CCCCC4)[nH]c(=O)c23)c1  120.5%
99. CCCc1nnc2sc(-c3cc(C(C)C)n[nH]3)nn12  120.9%
100. c1ccc(Cc2noc(CN3CCCCC3Cn3cccn3)n2)cc1 (stereo unspecified)  121.7%
101. Nc1nccc(C2CCN(CC3CC3)C2)n1 (stereo unspecified)  123.6%
102. CC(C)Cc1nnc2sc(-c3cc(C(C)C)n[nH]3)nn12  131.5%
103. Nc1nccc(C2CCCN(CC3CC3)C2)n1 (stereo unspecified)  142.8%
104. COc1ccc(-c2ccnc3nc(N4CCCC4)[nH]c(=O)c23)cc1OC  143.1%
105. O=C(NCCCn1ccnc1)NCC(c1ccco1)N1CCCCC1 (stereo unspecified)  152.2%
106. CCc1nnc2sc(-c3cc(C(C)C)n[nH]3)nn12  154.2%
